# Results taken from PubChem BioAssay AID434990 (Southern Research Specialized Biocontainment Screening …, 2010).
# The source made the active and inactive calls.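 Rule for the calls: active = inhibition above 40% at one or more tested concentrations in the dose response counterscreen; inactive = inhibition below 40% at every dose tested.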
# Assay: nmpC-GFP reporter inhibition in S. Typhimurium, SAR follow-up, counter-screen for PhoP regulon inhibitor project, synthesized compounds, round 3 (AID 434990)
# Settings: S. Typhimurium counter-screen GFP reporter fluorescence, 4 h; series mostly up to 150 µM
row,Compound,outcome
1,N#Cc1ccccc1NC(=S)NCc1ccc(Cl)cc1,inactive
2,O=C(Nc1cccc(C(F)(F)F)c1)N1CCCN(Cc2ccccc2F)C1,inactive
3,S=C(NCCc1ccc(Cl)cc1)Nc1ccncc1,inactive
4,N#Cc1ccc(NC(=S)NCc2ccc(Cl)cc2)cc1,inactive
5,O=C(Nc1cccc(I)c1)N1CCCN(Cc2ccccc2F)C1,inactive
6,COc1ccccc1CNC(=S)Nc1ccncc1,inactive
7,Cc1ccc(NC(=O)N2CCCN(Cc3ccccc3F)C2)cc1,inactive
8,O=C(Nc1ccc(Cl)cc1)N1CCCN(Cc2ccccc2Br)C1,inactive
9,O=C1C2=C(Nc3ccccc3SC2c2cccc(I)c2)c2ccccc21 (centres undefined),inactive
10,O=C(Nc1cccc(F)c1)N1CCCN(Cc2ccccc2F)C1,inactive
11,O=C(Nc1ccc(Cl)cc1)N1CCCN(Cc2ccc(Br)cc2)C1,inactive
12,O=C(Nc1ccc(I)cc1)N1CCCN(Cc2ccccc2F)C1,inactive
13,Cc1ccccc1CNC(=S)Nc1ccncc1,inactive
14,Cc1cccc(NC(=O)N2CCCN(Cc3ccccc3F)C2)c1,inactive
